In PubChem BioAssay AID1456 (Vanderbilt High Throughput Screening Facility, 2008):
Hit rate of the full screen: of about 190,000 compounds, about 4,100 (2.2%) were called active. This is one part of a sample in which actives are shown more often than they occur. A number with no mark means an inactive call.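 The calls were made as follows: active = thallium flux slope and its plate-corrected score both differing from the plate sample mean at a set confidence after two filtering rounds, in either direction; inactive = the rest.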

target: Solute carrier family 12 member 5 (Homo sapiens) (UniProt Q9H2X9); test: modulation of human KCC2 ion transport – cell-based, HEK293 KCC2, FluoZin-2 fluorescence, MLSMR, primary screen (AID 1456); settings: KCC2 cells, thallium flux FluoZin-2 fluorescence; at 10 µM;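 also: slope of fluorescence scaled to starting intensity during 10 to 20 s after thallium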
Sequence (Q9H2X9 whole entry, looked up): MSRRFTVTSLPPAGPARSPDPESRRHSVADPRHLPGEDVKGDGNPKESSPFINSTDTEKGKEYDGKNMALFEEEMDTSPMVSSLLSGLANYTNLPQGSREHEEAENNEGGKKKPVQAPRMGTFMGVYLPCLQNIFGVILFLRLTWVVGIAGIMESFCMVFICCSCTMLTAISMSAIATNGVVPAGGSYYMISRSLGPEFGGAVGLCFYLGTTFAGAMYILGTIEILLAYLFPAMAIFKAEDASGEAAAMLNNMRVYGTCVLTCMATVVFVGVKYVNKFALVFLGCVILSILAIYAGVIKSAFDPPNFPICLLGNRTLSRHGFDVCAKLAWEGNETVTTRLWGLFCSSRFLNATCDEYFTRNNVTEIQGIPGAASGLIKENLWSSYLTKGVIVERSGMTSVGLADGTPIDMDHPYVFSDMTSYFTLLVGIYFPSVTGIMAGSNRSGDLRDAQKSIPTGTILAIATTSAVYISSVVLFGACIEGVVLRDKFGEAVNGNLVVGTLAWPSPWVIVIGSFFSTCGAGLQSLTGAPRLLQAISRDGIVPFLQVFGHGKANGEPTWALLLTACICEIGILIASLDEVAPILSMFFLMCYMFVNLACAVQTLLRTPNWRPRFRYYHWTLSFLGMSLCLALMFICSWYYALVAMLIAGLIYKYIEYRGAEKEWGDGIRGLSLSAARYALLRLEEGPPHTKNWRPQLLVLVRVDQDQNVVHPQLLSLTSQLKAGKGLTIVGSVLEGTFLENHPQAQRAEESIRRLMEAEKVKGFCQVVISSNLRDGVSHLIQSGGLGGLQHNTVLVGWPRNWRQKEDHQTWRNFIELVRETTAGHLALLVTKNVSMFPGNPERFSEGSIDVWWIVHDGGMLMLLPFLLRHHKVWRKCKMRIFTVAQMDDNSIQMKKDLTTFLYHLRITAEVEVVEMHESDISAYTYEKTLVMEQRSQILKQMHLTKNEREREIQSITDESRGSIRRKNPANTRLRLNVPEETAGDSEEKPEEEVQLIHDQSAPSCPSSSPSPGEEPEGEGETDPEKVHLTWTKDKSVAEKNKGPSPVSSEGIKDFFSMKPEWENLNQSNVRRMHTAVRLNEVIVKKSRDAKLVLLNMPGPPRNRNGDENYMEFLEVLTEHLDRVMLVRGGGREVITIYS

Compound | B-score of Tl+ flux slope (higher = more flux/activation; lower = inhibition)
O=C(Nc1nnc(C2COc3ccccc3O2)o1)c1ccc(F)cc1 (configuration not stated) | 15 (active)
C=CCN(C(=O)Nc1ccc2c(c1)nc(C)n2C)c1ccccc1 | -0.205
COc1ccc(OCc2cccc(C(=O)N3CCCC3)c2)cc1 | 0.115
Nc1ccc(N=Nc2ccccc2Cl)c(N)n1 | -0.811
Cc1nc(Cl)c(C#N)c2c1CCCC2 | -1.49
Cc1cccc(NC(=O)Nc2nnc(-c3ccccc3)o2)c1 | 2.01
Cc1ccc(C(=O)N/C(=C\c2ccco2)C(=O)NC2CCS(=O)(=O)C2)cc1 (configuration not stated) | -1.21
Cc1c(NC(=O)c2cccnc2)c(=O)n(-c2ccccc2)n1C | 0.0888
O=C(COc1ccccc1)NCc1ccc2c(c1)OCO2 | -0.24
N#Cc1nc(-c2ccc(OCc3ccccc3)cc2)oc1NCCCN1CCOCC1 | 0.37
Cc1ccc(S(=O)(=O)NC2(C(F)(F)F)NC(=O)N(CCc3ccccc3)C2=O)cc1 (configuration not stated) | -0.615
O=[N+]([O-])c1cccc2ncccc12 | -1.11
COc1cc(OC)cc(C(=O)NCCSCc2ccco2)c1 | 2.23 (active)
O=C(CSc1nnc(-c2cccs2)n1Cc1ccccc1)N1CCc2ccccc2C1 | -5.7 (active)
O=S(=O)(c1cccc(S(=O)(=O)N2CCC(n3nnc4ccccc43)CC2)c1)N1CCCCC1 | -6.25 (active)
Cc1c(NC(=O)CSc2cccc3cccnc23)c(=O)n(-c2ccccc2)n1C | 4.92 (active)
COc1cc(/C=C2/C(=O)ON=C2C)ccc1OCc1cccc(F)c1 | 0.0292
Cn1cc(S(=O)(=O)NC(c2ccccc2)c2ccccc2)c(=O)n(C)c1=O | 1.52
COC(=O)c1sccc1NC(=O)COc1ccc(Cl)cc1 | 0.143
CC(=O)OCCOCn1cnn2c(=O)c(Br)c(C)nc12 | 0.438
O=C(CCn1c(=S)[nH]c2ccccc2c1=O)NCCCN1CCCC1=O | -0.0162
CC(C)(C)Cc1nnc(NC(=O)c2cc(-c3ccccc3)nc3ccccc23)s1 | 0.0714
CC(=O)Oc1ccccc1C(=O)Nc1ncc([N+](=O)[O-])s1 | -3 (active)
CC(CC(=O)Nc1cc(C(F)(F)F)ccc1Cl)c1ccccc1 (configuration not stated) | -1.96
O=C(Nc1ccn(Cc2ccc(F)cc2)n1)c1ccncc1 | -1.12

Compound | B-score of Tl+ flux slope (higher = more flux/activation; lower = inhibition)
CCCCn1c(=O)c(C(C)=O)c(O)c2ccccc21 | -0.478
CSc1nc2sc3c(c2c(=O)[nH]1)CCc1ccccc1-3 | 0.526
CC(=O)NC(=S)Nc1ccc(NC(=O)c2cccnc2)cc1 | 1.03
Cc1ccc(OCC(=O)NNC(=S)NCc2ccccc2)cc1 | 9.51 (active)
O=C(Nc1nnc(-c2ccccc2)o1)c1cc(-c2cccs2)nc2ccccc12 | 99.4 (active)
CC(=O)Cc1nsc(NC(=O)c2ccc(Cl)cc2Cl)n1 | 1.49
Oc1ccc(-c2nnc(Nc3ccccc3)c3ccccc23)cc1 | -3.93
CN=C1C=C/C(=N/N=c2\ccn(O)cc2C)C=C1C | 0.0998
CCCCn1c(=S)[nH]c2ccccc2c1=O | 92.1 (active)
Oc1c(Cl)cc(Cl)c(Cl)c1Cc1c(O)c(Cl)cc(Cl)c1Cl | 19.9 (active)
CCOCC(=O)Nc1ncc(S(=O)(=O)c2ccc([N+](=O)[O-])cc2)s1 | -0.205
S=C(NN=C1CCN(Cc2ccccc2)CC1)NC1CCCCC1 | -3.5 (active)
Cc1cc(C)cc(NC(=O)NC2CCN(CC(=O)Nc3cccc(Cl)c3C)CC2)c1 | 0.963
Cc1cccc(NC(=O)c2ccc([N+](=O)[O-])o2)c1 | -0.0536
N#Cc1ccc(C(=O)Nc2cccc3cccnc23)c(F)c1 | 0.429
O=C(Nc1ccccc1)/C(=C/c1ccc([N+](=O)[O-])cc1)NC(=O)c1ccccc1 | 0.951
NS(=O)(=O)c1ccc(CNC(=O)c2cnccn2)cc1 | 1.11
Oc1oc(-c2ccccc2Br)nc1/C=N/c1ccccn1 | 1.39
Cc1ccc(CN2CCN(Cc3ccc4ncccc4c3)CC2CCO)cc1 (configuration not stated) | -0.182
O=C(Nc1ccccc1)c1cc2ccccc2[nH]1 | -1.8
O=S(=O)(NC(=S)Nc1ccccc1)c1ccc(F)cc1 | 0.866
c1ccc(-c2nnc3n2NC(c2ccc4c(c2)OCO4)S3)cc1 (configuration not stated) | 17.9 (active)
CCN(CC)CCCN=C(N)N | 0.285
COc1ccc(N2CCC(CNC(=S)Nc3c(C)cccc3C)C2)cc1 (configuration not stated) | -0.00939
Cc1nc(N)sc1N=Nc1c(C)n(C)n(-c2ccccc2)c1=O | 0.0239

Compound | B-score of Tl+ flux slope (higher = more flux/activation; lower = inhibition)
Clc1ccc(C[n+]2cc(-c3ccccc3)n3c2CCC3)cc1 | 0.476
O=C(O)CCCCCCCCCC[n+]1ccccc1 | 0.183
CCN(CC)CCn1cnc2c1c(=O)n(CCOC(=O)c1cc(OC)c(OC)c(OC)c1)c(=O)n2C | -0.175
O=C(NCc1ccco1)C1CCCN(S(=O)(=O)c2ccccc2)C1 (configuration not stated) | -0.4
O=C1C2C3C=CC(C3)C2C(=O)N1c1ccc(S(=O)(=O)Nc2nccs2)cc1 (configuration not stated) | 0.592
Cc1cccc(-n2c(=O)c3c(C)c(C)sc3n(CC(N)=O)c2=O)c1 | 0.771
CNC(=S)NNC(=O)c1ccc(N(C)C)cc1 | 0.736
Cc1cc(Nc2ccc(N3CCOCC3)cc2)c2cccc(C)c2n1 | -2.79
CCCc1ccc(OCC(=O)NNC(=S)NC(=O)c2ccco2)cc1 | 28.4 (active)
O=C(NN1C(=O)C2CCCCC2C1=O)c1ccco1 (configuration not stated) | -1.74
Cc1cc(C)c(C)c(S(=O)(=O)N[C@@H](C)C(=O)OC(C)C(=O)NC(N)=O)c1C (some centres not stated) | -0.78
CC(C)Oc1ccc(CCC(=O)NNC(=S)NCc2ccccc2)cc1 | -1.38
Cc1cc(C(=O)NNC(=S)NC(C)c2ccccc2)cs1 (configuration not stated) | -1.17
COc1ccc(C(=O)NNC(=S)NC(=O)c2ccccc2[N+](=O)[O-])cc1 | 1.61
CCC(C(=O)OCC(=O)Nc1ccc(C(=O)Nc2ccc(OC)cc2)cc1)c1ccccc1 (configuration not stated) | -0.012
CCOC(=O)c1ccc(NC(=O)CSc2ncccn2)cc1 | 1.85
COC(=O)c1sc(NC(=O)c2ccc(OC)cc2OC)nc1C | -0.264
COc1ccc(C(=O)N/N=C(\C)CC(=O)Nc2ccc(Cl)cn2)cc1 | -0.466
O=C(Nc1cccc(Cl)c1)Nc1nnc(-c2ccccc2)o1 | 3.17
Cc1onc(-c2ccc(Cl)cc2)c1-c1ccnn1S(=O)(=O)c1ccc(Cl)cc1 | 0.0713
NC(=O)C1(C(N)=O)OC1c1ccc(Cl)cc1Cl (configuration not stated) | 0.213
CCCCn1c(SCC(=O)NCC2CCCO2)nc2ccc(N3CCOCC3)cc2c1=O (configuration not stated) | 7.18 (active)
CCN(CCNC(=O)C1=C(C)C(=O)OC12CCC(C)CC2)c1ccccc1 (configuration not stated) | 0.78
COc1ccnc(Oc2ccccc2)c1-c1ncn[nH]1 | 0.306
Cc1nn(C)c(C(=O)NNC(=S)NC2CCCCC2)c1Cl | -0.0757

Compound | B-score of Tl+ flux slope (higher = more flux/activation; lower = inhibition)
c1ccc2c(C[n+]3csc4ccccc43)cccc2c1 | 4.99 (active)
COc1ccc(NC(=O)N2CCC(Cc3ccccc3)CC2)cc1 | -5.5 (active)
Cc1cc(C)n(CC(C)NCc2c(C(=O)N3CCOCC3)nc3c(C)cccn23)n1 (configuration not stated) | 0.104
CC1(C)C=C2[C@H]3CC[C@@H]4[C@@]5(C)CCC(=O)C(C)(C)[C@@H]5CC[C@@]4(C)[C@]3(C)CC[C@@]2(C(=O)O)CC1 | 5.9 (active)
O=C(Nc1ccc2ccccc2c1)/C(=C/c1cccc(Br)c1)NC(=O)c1ccco1 | -1.51
O=C(O)CS/C(=C\c1ccc(F)cc1)c1nc2ccccc2s1 | -7.14 (active)
O=C(NNC(=S)NC(=O)c1cn(-c2ccccc2)nc1-c1ccccc1)c1ccncc1 | 8.65 (active)
Cc1cc2cc(CN(Cc3cccs3)Cc3nnnn3CC3CCCO3)c(=O)[nH]c2cc1C (configuration not stated) | -1.28
COC(=O)[C@H](CC(C)C)NC(=O)N1CCCCC1C (some centres not stated) | -0.124
CCOC(=O)c1c(NC(=O)C2(C)Cc3ccccc3C(=O)O2)sc2c1CCCC2 (configuration not stated) | 1.05
CNC(=O)c1csc(Cc2c(Cl)sc3ccc(Cl)cc23)n1 | -0.799
COc1ccc(NCc2nnc(SCc3ccccc3)n2-c2ccc(OC)cc2)cc1 | -2.95
CCc1nnc(NC(=O)c2cccc(S(=O)(=O)N(C)c3ccc(OC)cc3)c2)s1 | -0.265
COc1cccc2sc(NNC(=O)c3nc4ccccc4s3)nc12 | 92.4 (active)
CC(C)n1c(O)c(N=Nc2ccccn2)c2ccccc21 | 5.67 (active)
CN(C)c1cc(-c2ccc(F)cc2)oc(=O)c1Cl | 0.0271
CN(C)C(=O)c1nc2ccc(Cl)cn2c1CNCc1cccc(OC(F)(F)F)c1 | -0.562
COc1ccc(-n2cnnc2SCC(=O)Nc2cccc([N+](=O)[O-])c2)cc1 | 0.774
S=C(NCc1ccc2c(c1)OCO2)NCc1ccco1 | -0.178
Cc1cc(-c2n[nH]c(=S)n2/N=C/c2ccco2)n[nH]1 | -0.111
O=C(NNS(=O)(=O)Cc1ccccc1)c1ccc([N+](=O)[O-])cc1 | 0.00978
C/C=N/N(c1ccccc1)c1ccccc1 | 0.121
